Measurements: PubChem BioAssay (NCATS)
Records with an inconclusive call do not appear. Active and inactive are the calls of the source. The call rests on the fitted dose curve; in most records, active means well fitted cell-killing curve with a large enough effect; inconclusive means small, poorly fitted or top-dose-only effect, or effect the other way; inactive means flat fitted curve, though single readings scatter. Where a SMILES comes first, the peptide text is derived from it. The star is where a group is joined. AMC = Cc1cc(=O)oc2cc(N*)ccc12; Cbz = O=C(OCc1ccccc1)*

tested on: CAOV3; experiment: Primary qHTS to identify gynecologic anti-cancer compounds using libraries of approved drugs and bioactive compounds (AID 1345084); conditions: Gynecologic cancer cell panel viability, ATPlite luminescence, 48 h; series mostly up to 57.5 µM; activity change, negative = cytotoxicity: at the top concentration; further: nearly all actives have a fitted effect of over 55% in size
Source text: National Center for Advancing Translational Sciences [NCATS] Assay Overview: Chemotherapeutic drug responses vary from cancer to cancer and from patient to patient. These variations could be caused by a number of factors including patient genomic background, tumor mutations, tumor heterogeneity, and aspects of drug treatment. Chemotherapeutic drug resistance is also a common issue and can lead to ineffective treatment and patient death. Here we have profiled the cell killing effects of thousands of compounds to characterize the responses in three gynecological cancers, identify cancer-selective compounds, and understand the diversity of responses to these compounds from pan-cancer suppressors to single cell line selective compounds. In this assay, we screened a 7,914 compound drug library that included approved drug and bioactive compounds in six ovarian, three cervical, and […] placental cancer cell lines using the ATPlite assay for cell viability. […] The cervical cancer cell lines included HeLa, Ca Ski, and C-33 A. The placental cancer cell lines included JEG-3. HEK 293T cells were used as the control cell line to determine the selectivity index. ATPlite is a luminescence based assay reliant on the conversion of a luciferase substrate to light in the presence of ATP. As a cytotoxic compound will suppress growth and decrease the number of cells, the concentration of ATP will decrease, and less light signal will be detected in the well.
Assay Protocol Summary: 1,000 cells in 4 uL of media were dispensed into white, solid bottom 1536-well plates using a Multidrop Combi (Thermo Scientific). The Assay plates were incubated for 16 hours at 37 C with 5% CO2 in assay plates, followed by the addition of 23 nL of DMSO or drug dissolved in DMSO. Each compound was assayed in five concentrations (0.092, 0.46, 2.3, 11.5, and 57.5 uM), using the automated Wako 1536 Pin Tool workstation and incubated at 37 C with 5% CO2 48 hours. 4 uL of ATPlite, the ATP monitoring reagent, was then added to the each well of the assay plates using the Multidrop Combi reagent dispenser followed by incubation for 15 minutes at room temperature. The resulting luminescence was measured using the ViewLux plate reader.
On the % scale 0 is the no-effect control and ±100 the full control effect.

Row | SMILES | activity change, negative = cytotoxicity
1 | Cc1cc(C(=O)N2Cc3cnn(C)c3Nc3ccccc32)ccc1CNC(=O)N1CCN(Cc2cc(O)cc(O)c2)CC1 | 19.2% (inactive)
2 | CC(O)C1CCC2C3CCC4CC(OC5OC(C(=O)O)C(O)C(O)C5O)CCC4(C)C3CCC12C (stereo not given) | 5.99% (inactive)
3 | COc1cc(C(CO)CO[C@@H]2O[C@H](CO)[C@@H](O)[C@H](O)[C@H]2O)ccc1O (stereo not given in full) | -11.4% [at 38.5 µM] (inactive)
4 | C[C@H]1[C@H](C)CC[C@]2(C(=O)O)CC[C@]3(C)C(=CCC4[C@@]5(C)C[C@@H](O)[C@H](O)C(C)(C)C5CC[C@]43C)[C@H]12 (stereo not given in full) | 4.77% [at 25.3 µM] (inactive)
5 | CC1(C)CC[C@]2(C(=O)O)CC[C@]3(C)C(=CCC4[C@@]5(C)C[C@@H](O)[C@H](O)[C@@](C)(CO)C5[C@H](O)C[C@]43C)[C@@H]2C1 (stereo not given in full) | -11.5% [at 25.3 µM] (inactive)
6 | O=C(O)C(Cc1ccccc1)NC(=O)C1CCCN1 (stereo not drawn) (H-Pro-Phe-OH; configuration not given here) | -9.48% (inactive)
7 | CC(=O)OC(C)(C)/C=C/C(=O)[C@](C)(O)C1[C@H](O)C[C@@]2(C)[C@@H]3CC=C4[C@@H](C[C@H](O[C@@H]5O[C@H](CO)[C@@H](O)[C@H](O)[C@H]5O)C(=O)C4(C)C)[C@]3(C)C(=O)C[C@]12C (stereo not given in full) | -4.43% [at 25.3 µM] (inactive)
8 | O=C(OCC(O)CO[C@@H]1O[C@H](C(=O)O)[C@@H](O)[C@H](O)[C@H]1O)c1ccccc1 (stereo not given in full) | -6.8% [at 38.5 µM] (inactive)
9 | CN(C)c1ccc(C2O[C@@H](c3ccccc3)C[C@H](c3ccccc3)O2)cc1 (stereo not given in full) | 9.3% (inactive)
10 | CC[C@H]1OC(=O)[C@H](C)C(=O)[C@H](C)[C@@H](OC2O[C@H](C)C[C@H](N(C)C)[C@H]2O)[C@@H](C)C[C@@H](C)C(=O)/C=C/[C@]1(C)O (stereo not given in full) | 2.62% [at 25.3 µM] (inactive)
11 | CC1=C(CO)CC(C(C)C2CCC3C4CC=C5CC(OC6OC(COC7OC(CO)C(O)C(O)C7O)C(O)C(O)C6O)CC(O)C5(C)C4CCC23C)OC1=O (stereo not given) | 30.4% [at 25.3 µM] (inactive)
12 | CC(=O)N[C@H]1[C@H](O[C@H]2CC[C@]3(C)C4CC=C5[C@@H]6CC(C)(C)CC[C@]6(C(=O)O)[C@H](O)C[C@@]5(C)[C@]4(C)CC[C@H]3C2(C)C)O[C@H](CO)[C@@H](O)[C@@H]1O (stereo not given in full) | -18.6% [at 25.3 µM] (inactive)
13 | N#Cc1ccc(C2CCCc3cncn32)cc1 (stereo not given) | -13.8% [at 25.3 µM] (inactive)
14 | C/C=C(\C)C(=O)OC[C@H]1O[C@H](O[C@H]2O[C@H](CO)[C@@H](O)[C@H](O)[C@H]2O[C@@H]2O[C@H](CO)[C@@H](O)[C@H](O)[C@H]2O)[C@H](O[C@@H]2O[C@H](CO)[C@@H](O)[C@H](O)[C@H]2O)[C@@H](O)[C@@H]1O | 9.92% [at 25.3 µM] (inactive)
15 | C/C=C(/C)C(=O)OC1C(OC(C)=O)C23C(O)OC4(CCC5C6(C)CCC(OC7OC(C(=O)O)C(O)C(OC8OC(CO)C(O)C(O)C8OC8OC(C)C(O)C(O)C8OC8OCC(O)C(O)C8O)C7OC7OC(CO)C(O)C(O)C7O)C(C)(C)C6CCC5(C)C4(C)CC2OC(C)=O)C3CC1(C)C (stereo not given) | 8.69% [at 6.55 µM] (inactive)
16 | CCC(=O)OCC(=O)[C@@]1(OC(=O)CC)[C@@H](C)C[C@H]2[C@@H]3CCC4=CC(=O)C=C[C@]4(C)[C@@]3(F)[C@@H](O)C[C@@]21C | -17.4% (inactive)
17 | Cc1onc(-c2ccccc2Cl)c1C(=O)N(C)c1ccc(Cl)cc1 | 10% (inactive)
18 | CC(C)c1c(NC(=O)Nc2ccc(Cl)cc2)c(=O)n(-c2ccccc2)n1C | -3.24% (inactive)
19 | Cc1cc(=O)oc2cc(NC(=O)[C@H](CCC(=O)O)NC(=O)[C@H](CC(C)C)NC(=O)[C@H](CC(C)C)NC(=O)OCc3ccccc3)ccc12 (Cbz-Leu-Leu-Glu-{AMC}) | 7.2% (inactive)
20 | CC(C)CC(c1c(O)c(C=O)c(O)c(C=O)c1O)C1CCC(C)(O)C2CC(C(C)(C)O)CCC12C (stereo not given) | 2.37% [at 25.3 µM] (inactive)

Row | SMILES | activity change, negative = cytotoxicity
21 | CC1(O)CC(O)C2C(C(=O)O)=COC(OC3OC(CO)C(O)C(O)C3OC(=O)/C=C/c3ccc(O)cc3)C21 (stereo not given) | 5.61% [at 25.3 µM] (inactive)
22 | COc1cc2c(cc1O)CC(O)(CO)C(CO)C2c1ccc(OC2OC(CO)C(O)C(O)C2O)c(OC)c1 (stereo not given) | 23.2% [at 25.3 µM] (inactive)
23 | CC1=C2C3OC(=O)C(C)C3(O)CCC2(C)CCC1 (stereo not given) | -3.28% (inactive)
24 | CCC(C)/C=C(C)/C=C/C1=CC2=C(Cl)C(=O)C(C)(OC(C)=O)C(=O)C2=CN1C(CCCN=C(N)N)C(=O)O (stereo not given) | -0.869% [at 25.3 µM] (inactive)
25 | CC(=O)OC[C@]12[C@H](OC(C)=O)[C@H](OC(=O)c3ccccc3)[C@@H]3[C@@H](OC(C)=O)[C@]1(OC3(C)C)[C@H](C)C[C@H](OC(=O)c1ccccc1)[C@@H]2OC(=O)c1ccccc1 | -1.42% [at 25.3 µM] (inactive)
26 | COC(=O)C1=CO[C@@H](O[C@@H]2O[C@H](CO)[C@@H](O)[C@H](O)[C@H]2O)[C@@H]2[C@@H](CO)[C@@H](O)C(O)[C@H]12 (stereo not given in full) | 13.7% [at 25.3 µM] (inactive)
27 | COc1ccc(C2(O)c3ccccc3NC(=O)C2OC)cc1 (stereo not given) | -8.33% (inactive)
28 | O=C(O[C@@H]1O[C@H](CO)[C@@H](O)[C@H](O)[C@H]1O)c1ccccc1 | 9.29% (inactive)
29 | COC(=O)C[C@@H]1C(C(=O)O)=CO[C@@H](O[C@@H]2O[C@H](CO)[C@@H](O)[C@H](O)[C@H]2O)/C1=C\COC(=O)/C=C/c1ccc(O)c(OC)c1 | 6.01% [at 25.3 µM] (inactive)
30 | COc1c(O[C@@H]2O[C@H](CO)[C@@H](O)[C@H](O)[C@H]2O)c(CCC(=O)O)cc2ccoc12 | 2.43% [at 38.5 µM] (inactive)
31 | O=C(O)Cc1cn([C@@H]2O[C@H](CO)[C@@H](O)[C@H](O)[C@H]2O[C@@H]2O[C@H](CO)[C@@H](O)[C@H](O)[C@H]2O)c2ccccc12 | 5.36% [at 25.3 µM] (inactive)
32 | CC1C(=O)OCC2=CC[N+]3([O-])CCC(OC(=O)C(C)(O)C1(C)O)C23 (stereo not given) | 18.4% [at 38.5 µM] (inactive)
33 | C=C(C(=O)O)[C@@H]1CC[C@@]2(C)CCC[C@@](C)(O)[C@@H]2C1 | 6.24% (inactive)
34 | CC1CCC2(C)CCC3(C)C(=CCC4C5(C)CCC(O)C(C)(C(=O)O)C5CCC43C)C2C1C (stereo not given) | -1.66% [at 25.3 µM] (inactive)
35 | CC12CC(c3ccoc3)OC(=O)C1CCC1(C)C2CCC(O)C1(C)O (stereo not given) | -1.87% [at 38.5 µM] (inactive)
36 | CC1(C)CCC[C@]2(C)C1CC=C(CO)[C@H]2CC/C(=C/CO)CO (stereo not given in full) | 2.04% [at 38.5 µM] (inactive)
37 | CC(C)C(O)(CO)CCO[C@@H]1O[C@H](CO[C@H]2OC[C@](O)(CO)[C@H]2O)[C@@H](O)[C@H](O)[C@H]1O (stereo not given in full) | 8.01% [at 25.3 µM] (inactive)
38 | COc1cc(C)c(C(=O)O[C@@H]2[C@H](O)[C@@H](CO)O[C@H]2n2ccc(=O)[nH]c2=O)c(OC)c1 | -8.91% [at 25.3 µM] (inactive)
39 | O=C(OC1C=C(CO)C2C(OC3OC(CO)C(O)C(O)C3O)OC=CC12O)c1ccc(O)cc1 (stereo not given) | -4.94% [at 25.3 µM] (inactive)
40 | CN1CCN(C2=Nc3ccccc3Nc3ccc(O)cc32)CC1 | 14.4% (inactive)
